# In PubChem BioAssay AID504339 (National Center for Advancing Translational Sciences (NCATS), 2011):
# Screen size: about 390,000 compounds; about 17,000 (4.4%) were called active. Not shown: some 8% with an inconclusive outcome. The list comes from a sample in which actives are over-represented; it also holds similar structures and randomly drawn compounds. Entries that show only a call come without a potency. A number with no mark means an inactive call. Calls follow the shape of the dose curve; as a rule, active = well fitted inhibition curve with a large enough effect; inconclusive = small, poorly fitted or top-dose-only effect; inactive = no such curve, though single readings can be large or run the other way.
# Target: Lysine-specific demethylase 4A (Homo sapiens) (UniProt O75164)
# Assay: qHTS Assay for Inhibitors of JMJD2A-Tudor Domain; also: nearly all actives have a fitted effect of over 50% in size
# Conditions: AlphaScreen JMJD2A-Tudor / H3K4me3 peptide binding; series mostly up to 114 µM
# Description: JMJD2A is a jumonji-domain-containing lysine demethylase that uses Fe(II) together with 2-OG to effect oxidative demethylation of histones. Methylation is one of many […] modification that affect epigenetic transcription. […] It is proposed that the functions of JmjD2A binding to the histones, is to maintain marks after they are installed and to spread the modifications by […], establishing a self-propagating cycle for rapid methylation over a large area of chromatin. […] Thus, small molecule targeting of the JMJD2A-tudor domain interaction with its target methylhistone mark is expected to enable sophisticated experiments probing the fine regulatory pathways leading to selective demethylation of a given methyllysine locus based on the methylation state of adjacent histone marks. A quantitative high throughput AlphaScreen has been developed to identify small molecule inhibitors based on a protocol published by NCGC and SGC [4].
# Although AlphaScreen has significant advantages with its utility in a variety of epigenetic target assays, the primary screening data provided in this deposition should be used with caution due to the prevalence of screening artifacts. The top compound concentration tested was high (>100uM) in this assay, which increases number of actives and potential artifacts. An AlphaScreen counterscreen is highly recommended to be run against any putative actives to eliminate non-specific artifacts. Alternatively, one can use other AlphaScreen assays in PubChem to filter out promiscuous hits.
# [1] Lee, J. et al. Distinct binding modes specify the recognition of methylated histone H3K4 and H4K20 by JMJD2A-tudor. Nat Struct Mol Biol. 15(1); 109-11. 2008. PMID: 18084306
# [2] Yasgar, et al. Compound Management for Quantitative High-Throughput Screening. JALA. 2008 Apr;13(2):79-89. PMID: 18496600
# [3] Inglese, et al. Quantitative high-throughput screening: a titration-based approach that efficiently identifies biological activities in large chemical libraries. Proc Natl Acad Sci. 1;103(31):11473-8. 2006. PMID: 16864780
# [4] Quinn et al. A homogeneous method for investigation of methyl-dependent protein-protein interactions in epigenetics. Nucleic Acids Res., 38(2):e11. 2010. PMID: […]
# [5] Baell,Holloway. New substructure filters for removal of pan assay interference compounds (PAINS) from screening libraries and for their exclusion in bioassays. J Med Chem. 53(7):2719-40. 2010. PMID: 20131845
# NIH Molecular Libraries Probe Production Network [MLPCN]
# NIH Chemical Genomics Center [NCGC]
# Structural Genomics Consortium (SGC)
# To each well of a 1,536w plate, 2ul of JMJD2A-Tudor (final 100nM) and 1ul biotinylated histone peptide methylated at Lys4 [b-H3(1-18)K4me3] (final 50nM) were added in 1x PBS buffer, pH 7.4, containing 0.01% Tween-20, using a nanoliter dispenser. Formation of a protein-peptide complex proceeded at room temperature for 30 min. A Kalypsys pin-tool transferred 23nl of library compound solution in DMSO to each well. Following a 30 min incubation of the protein-peptide complex with compounds at room temperature, a mixture of 40 µg/mL each streptavidin-coated donor and nickel chelate acceptor AlphaScreen beads (final 10 µg/mL) was added in a 1ul dispense for a final volume of 4ul, followed by a brief centrifugation (1000 rpm, 1 min). Plates were incubated protected from the light for 20 min at room temperature. Microplates were then read on an EnVision multilabel plate reader using the 1,536 plate HTS AlphaScreen aperture (excitation time 80 ms, measurement time 240 ms).
# Potency is read from the fitted curve at half-maximal effect.
# Sequence of Lysine-specific demethylase 4A (Homo sapiens) (O75164 whole entry, looked up, the tested form may be a part): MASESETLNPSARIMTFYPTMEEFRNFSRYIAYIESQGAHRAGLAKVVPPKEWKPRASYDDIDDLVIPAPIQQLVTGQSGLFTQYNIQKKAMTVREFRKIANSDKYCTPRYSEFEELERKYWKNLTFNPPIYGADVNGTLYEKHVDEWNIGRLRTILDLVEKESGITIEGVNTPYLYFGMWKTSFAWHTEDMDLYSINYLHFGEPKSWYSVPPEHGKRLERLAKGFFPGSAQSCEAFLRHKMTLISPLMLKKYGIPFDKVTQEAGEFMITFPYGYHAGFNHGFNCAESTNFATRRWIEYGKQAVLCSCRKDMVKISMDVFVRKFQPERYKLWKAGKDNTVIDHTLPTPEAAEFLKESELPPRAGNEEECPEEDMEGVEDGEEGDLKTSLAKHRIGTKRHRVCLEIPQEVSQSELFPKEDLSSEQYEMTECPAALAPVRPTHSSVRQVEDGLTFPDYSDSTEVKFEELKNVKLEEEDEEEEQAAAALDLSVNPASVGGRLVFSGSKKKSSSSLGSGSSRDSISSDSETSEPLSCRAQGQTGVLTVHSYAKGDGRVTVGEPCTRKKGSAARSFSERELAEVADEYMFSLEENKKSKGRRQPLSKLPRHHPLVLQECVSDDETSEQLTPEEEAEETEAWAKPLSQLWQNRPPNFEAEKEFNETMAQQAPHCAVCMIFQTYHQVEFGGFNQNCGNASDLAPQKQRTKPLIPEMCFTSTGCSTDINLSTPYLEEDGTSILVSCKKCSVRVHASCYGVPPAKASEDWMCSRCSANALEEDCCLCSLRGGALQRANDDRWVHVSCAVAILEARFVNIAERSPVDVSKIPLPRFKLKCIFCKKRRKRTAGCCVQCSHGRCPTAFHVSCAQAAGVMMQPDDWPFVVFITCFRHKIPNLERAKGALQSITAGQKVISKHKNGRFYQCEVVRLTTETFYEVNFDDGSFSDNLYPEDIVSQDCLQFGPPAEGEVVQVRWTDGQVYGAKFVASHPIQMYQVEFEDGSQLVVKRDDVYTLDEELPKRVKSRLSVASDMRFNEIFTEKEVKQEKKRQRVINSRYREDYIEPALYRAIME
SMILES,Potency,"activity change, negative = inhibition"
COc1ccc(N2CCN(C(=O)c3cccs3)CC2)cc1,inactive,
CCOC(=O)c1ccc(NC(=O)c2c(NCc3cccc(OC)c3)sc3c2CCC3)cc1,inactive,
CN(C)c1cc[n+](Cc2ccccc2)cc1,inactive,
CCC(=O)Nc1cccc(-c2nc3cc(C)ccc3o2)c1,inactive,
Cn1c(-c2sccc2OCc2cccc(C(F)(F)F)c2)n[nH]c1=S,,-12% [at 11.4 µM]
COCCCNC(=O)C1CC(=O)N(CCc2ccccc2)C1 (configuration not stated),inactive,
CCOc1ccccc1NC(=O)CSc1ncc(S(=O)(=O)c2ccc(C(C)(C)C)cc2)c(=O)[nH]1,inactive,
CCCCCn1c(=O)[nH]c2cc(C(=O)Nc3ccc(F)cc3)ccc2c1=O,inactive,
COC(=O)c1c(NC(=O)C(=O)N2CCCCC2)sc2c1CC(C)(C)OC2,inactive,
Cc1cc2nc(C)n(CCCNC(=O)Nc3ccccc3)c2cc1C,inactive,
O=S(=O)(N/N=C\c1cccn1-c1ccccc1)c1ccc2ccccc2c1,50.1 µM (active),
O=C1COc2ccc(S(=O)(=O)Nc3ccc(OC(F)(F)F)cc3)cc2N1,inactive,
CCCCN(CCCNC(=O)c1cc(Nc2ccccc2OC)nc2ccccc12)c1ccccc1,inactive,
Cc1ccc(-n2c(SCC(=O)Nc3cccc(F)c3)nc3c(oc4ccccc43)c2=O)cc1C,inactive,
CCOC(=O)C1CCCN(C(=O)Cn2ncc3c(C)n(Cc4ccc(F)cc4)c(C)c3c2=O)C1 (configuration not stated),inactive,
CCCCN1CC(c2nc3ccccc3n2CCCCOc2ccc(C)cc2C)CC1=O (configuration not stated),inactive,
Cc1ccc2c(=O)c(C(=O)c3cccc(Cl)c3)cn(CC(=O)NCc3ccccc3)c2n1,inactive,
COc1ccc(C2=NC(c3ccncc3)=Nc3ccc(Br)cc3N2)cc1,44.7 µM (active),
COC(=O)c1ccccc1NS(=O)(=O)c1ccc2c(c1)CCCN2C(C)=O,inactive,
CCC(=O)N1c2ccccc2CC1C(=O)N1CCN(c2ccccc2)CC1 (configuration not stated),inactive,
CN(C)/C=C/C(=O)c1ccccc1F,inactive,
Cc1c(-c2cccc(NC(=O)C(C)(C)C)c2)nc2ncccn12,inactive,
Cc1ccc(S(=O)(=O)n2nc(C)c(S(=O)(=O)N3CCCCCC3)c2C)cc1,inactive,
COc1cccc(OCCn2c(-c3ccc(Br)cc3)nc3ccccc3c2=O)c1,inactive,
COc1ccc(NC(=O)CCCN2C(=O)CCn3nc(-c4cn(C)c5ccccc45)cc32)cc1OC,inactive,

SMILES,Potency,"activity change, negative = inhibition"
Cc1ccc(-n2c(C)cc(/C=C(\C#N)C(=O)NCC3CCCO3)c2C)cc1 (configuration not stated),50.1 µM (active),
Cc1ccc(-n2cnc3cc(C(=O)NCCC4=CCCCC4)ccc32)cc1Cl,inactive,
COc1ccc(CNC(=O)COC(=O)C(CCSC)N2C(=O)c3ccccc3C2=O)cc1 (configuration not stated),inactive,
O=C(Nc1ccc2nc(SCC(=O)N3CCCc4ccccc43)sc2c1)c1ccc(F)cc1,inactive,
CC(=O)c1ccc(N2CCN(c3nc4c(S(=O)(=O)c5ccccc5)nnn4c4ccc(Cl)cc34)CC2)cc1,inactive,
COc1ccc(NC(=O)C2CCN(c3ccc(Sc4ccc(C)cc4)nn3)CC2)c(OC)c1,inactive,
Cc1ccc(Cl)cc1N1CCN(C(=O)c2cnc3c(-c4ccc(F)cc4)c(C)nn3c2C)CC1,inactive,
CNc1nnc(-c2ccco2)s1,inactive,
Cc1cc(NC(=O)CSc2ncc(C(=O)Nc3ccc(Cl)cc3)c(=O)n2C)no1,inactive,
COc1ccc(CCNC(=O)Cn2c(=O)cc(C(F)(F)F)c3c(C)nn(C)c32)c(OC)c1,inactive,
CC(Sc1nnnn1C)C(=O)NC(=O)NC1CCCCC1 (configuration not stated),inactive,
CC(C)(C)c1ccc(NC(=O)COC(=O)CCc2nc3ccccc3c(=O)[nH]2)cc1,inactive,
COc1ccc(CN2CCNC(=O)C2CC(=O)N(C)Cc2ccccn2)cc1OC (configuration not stated),14.1 µM (active),
CN(C)CCOC1c2ccccc2-c2ccccc21,1.41 µM (active),
CCn1cc2nc(SCc3ccccc3Cl)n(CCc3ccccc3)c(=O)c2n1,inactive,
Cc1ccc(OCC(=O)OCc2cc(=O)n3nc(C4CC4)sc3n2)cc1C,inactive,
O=C(c1cccnc1)N(Cc1ccccc1)C(=O)c1cccnc1,inactive,
CCOc1ccccc1CNCc1c(C(=O)O)c(C)n(Cc2ccc(C)cc2)c1C,inactive,
O=C(CCn1c(=O)c2sccc2n(Cc2ccc(F)cc2)c1=O)NCc1ccc2c(c1)OCO2,inactive,
Cc1cc(C)cc(Nc2ncnc3onc(-c4ccc(F)cc4)c23)c1,inactive,
Cc1ccccc1CS(=O)(=O)CC1Nc2ccc(C(=O)NCc3ccc(Cl)cc3)cc2NC1=O (configuration not stated),inactive,
c1cnc(N2CCN(c3ccc4ccccc4n3)CC2)nc1,inactive,
CCN(CC)CCC(c1cc(OC)c(OC)c(OC)c1)c1c(OC)cc(OC)c2c(-c3ccccc3)cc(=O)oc12 (configuration not stated),inactive,
O=C(O)CSC(NC(=O)c1cccnc1)(C(F)(F)F)C(F)(F)F,89.1 µM (active),
O=C(CSc1nccn1-c1cccc(F)c1)NC1CCCC1,inactive,

SMILES,Potency,"activity change, negative = inhibition"
Cc1ccc(CNCc2ccc3c(c2)OCO3)c(C)c1,39.8 µM (active),
COc1ccc(NC(=O)CSc2nc(N)c(-c3ccccc3)c(=O)[nH]2)cc1,inactive,
CCOC(=O)C1CCN(C(=O)/C=C/c2cc(OC)c(OC)c(OC)c2)CC1,inactive,
Cc1ccc(-c2cn3c(n2)sc2cc(C(=O)NCc4cccs4)ccc23)c(C)c1,inactive,
Cc1onc(C(=O)NN)c1-c1csc(COc2ccccc2)n1,inactive,
COc1ccccc1C(=O)NC(=O)COC(=O)c1ccco1,inactive,
O=C(Nc1ccccc1Cl)N1CCC(CN2CCCC2)CC1,inactive,
Cc1ccc(C)n1-c1nnc(N2CCC(C(=O)NCc3ccc(F)cc3)CC2)s1,inactive,
CC(=O)Oc1ccc(OC(C)=O)c2c1C1C=CC2CC1,22.4 µM (active),
COc1cc(/C=N\NC(=O)C2C(=O)NCC2c2ccccc2)cc(OC)c1O (configuration not stated),inactive,
COc1ccc(-n2nnc(-c3nsc(NC(=O)c4ccc(C)c(C)c4)n3)c2C)cc1Cl,inactive,
COc1cc(/C=C2\SC(=S)N(Nc3ncc(C(F)(F)F)cc3Cl)C2=O)cc(OC)c1OC,44.7 µM (active),
COc1ccc(Cn2ccc3nc(C)c(C(=O)Nc4ccc(C)c(F)c4)cc3c2=O)cc1,inactive,
CCC(=O)Nc1nnc(S(=O)(=O)N2CCCc3ccccc32)s1,inactive,
Cc1ccc(NC(=O)COC(=O)CCc2nc3ccccc3n2-c2ccccc2)c(C)c1,inactive,
CC(=O)Nc1ccc(S(=O)(=O)Nc2ccc(N3CCCCC3)cc2)cc1,20 µM (active),
Cc1ccccc1CSc1nnc(-c2cccnc2)n1N,inactive,
COc1c(O)cc2oc(-c3ccc(O)c(O)c3)cc(=O)c2c1O,31.6 µM (active),
CCCn1c2ccccc2c2cnn(CC(=O)N(CC)c3cc(C)ccc3C)c(=O)c21,inactive,
COc1ccc(CCNC(=O)c2nn(C)c3c2CSc2ccccc2-3)cc1OC,inactive,
C=C(C)C(=O)Nc1cccc(C2=NOC3(C2)C[C@H](C(N)=O)N(C(=O)C(c2ccccc2)c2ccccc2)C3)c1 (some centres not stated),11.2 µM (active),
COC(=O)c1cc(S(=O)(=O)N2CCN(c3cc(Cl)ccc3C)CC2)c[nH]1,inactive,
O=C(NC1CC(=O)N(c2ccccc2)C1)c1ccco1 (configuration not stated),inactive,
CCN(CC)C(=O)CCC(=O)Nc1ccc(C(=O)OC)cc1,inactive,
COc1ccccc1CN1CCN(C(c2ccccc2)c2ccccc2)CC1,50.1 µM (active),

SMILES,Potency,"activity change, negative = inhibition"
CCN(CC)c1ccc(NC(=O)Cn2nc3c(cc2=O)CCCC3)c(C)c1,inactive,
CN(C)c1ccc(C(CC(=O)O)C(=O)O)cc1 (configuration not stated),inactive,
CCn1c(SCC(=O)NNC(=O)c2ccc(OC)cc2)nnc1C(C)C,inactive,
CCOC(=O)N1CCN(CC(=O)Nc2ccc(F)cc2)CC1,inactive,
CCCC(=O)N1CCN(c2nc3c(OC)ccc(C)c3s2)CC1,inactive,
COCc1c(N)c(C)nc(Cl)c1C#N,11.2 µM (active),
CC1CCN(C(=O)c2ccc3c(c2)NC(=O)CN3)CC1,inactive,
CCOC(=O)c1ccc2[nH]c(C)c(CN3CCN(C)CC3)c(=O)c2c1,inactive,
Cn1c(-c2sc3cc(C(F)(F)F)cnc3c2-c2ccccc2)n[nH]c1=S,inactive,
CC(=O)c1c(C)n(-c2ccc(N(C)C)cc2)c2ccc(OCC(N)=O)cc12,79.4 µM (active),
O=C(Cn1nc(C(F)(F)F)c2c1CCCC2)Nc1ccc(Cl)cc1,inactive,
COc1ccc(C/C(C)=N/NC(=O)c2cc(C)oc2C)cc1,inactive,
CN(C)c1ccc(C(=O)NCC(=O)OC(C(=O)Nc2cc(C(F)(F)F)ccc2Cl)c2ccccc2)cc1 (configuration not stated),inactive,
COc1ccc(-c2nc3sc(CCNC(=O)C(C)(C)C)c(C)n3n2)cc1,inactive,
S=c1[nH]nc(/C=C/c2ccccc2)o1,inactive,
CCN(CC)S(=O)(=O)c1cccc(-c2n[nH]c(=S)n2/N=C/c2ccc(C(=O)OC)cc2)c1,10 µM (active),
Cc1cc(/C=C2/NC(=O)NC2=O)c(C)n1-c1cccnc1,inactive,
O=C(CSc1nc2ccccc2nc1Cc1ccccc1)N1CCCCC1,inactive,
Cc1cc(C)n2ncc(C(=O)N3CCCC3)c2n1,inactive,
C#CCOCCOCCOCCNc1nc(N2CCN(C(=O)CCCCCCCCCCNC(=O)Cn3cc(CCCCCN)nn3)CC2)nc(N2CCN(C(=O)CCCCCCCCCCNC(=O)[C@H](CO)n3cc(CCCSC)nn3)CC2)n1,79.4 µM (active),
O=C(Cn1ncc(N2CCCC2)c(Br)c1=O)c1ccc(Cl)cc1,inactive,
COc1ccc(C(=O)Nc2onc3c2CCCC3)cc1,inactive,
